Test results as given in PubChem BioAssay (NCATS).
Results filed as inconclusive are left out. Values without a mark were called inactive. Calls follow the shape of the dose curve; as a rule, active = well fitted activation curve with a large enough effect; inconclusive = small, poorly fitted or top-dose-only effect; inactive = flat fitted curve, though single readings scatter.

Test: qHTS for Activators of Parkin Expression: LOPAC Validation Assay (NLuc Reporter) (AID 720572;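 also: 0% = DMSO and 100% = positive control compound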)
Conditions: Parkin promoter NanoLuc reporter cells, luminescence; series mostly up to 46.1 µM; activation: at the top concentration
Text: Parkin is an E3 ubiquitin ligase localized in the cytosol of cells expressed in many tissues, including brain, skeletal muscle, heart and liver tissues. One hour after stress induction by mitochondrial uncouplers (which mimic mitochondria damage by decreasing the mitochondrial inner membrane electrochemical gradient that is used to produce ATP), Parkin translocates from the cytosol to mitochondria in many cultured cell types, including neurons and HeLa cells. Administration of other mitochondrial poisons, such as Paraquat and azide in cells lacking mitochondrial DNA (mtDNA), induces Parkin translocation to mitochondria. […] It was proposed that Parkin (together with Pink1) mediates a mitochondrial quality control pathway to maintain organelle population fidelity by removing damaged mitochondria. Understanding the normal physiologic role of Parkin (and Pink1) may uncover novel treatment strategies for sporadic Parkinson's disease patients with mutation in these genes.
A cell based qHTS in 1536 well format was developed assess modulation of Parkin expression using a neuronal cell line that stably expresses a stably expresses a luminescent coincidence reporter (FLuc and NLuc reporters) behind the Parkin promoter. The LOPAC library is used to validate the assay for quantitative high-throughput screening. The data herein reports the signal from the NLuc reporter. An increase in this signal = activation of Parkin expression. For this assay , a positive control normalized signal increase corresponding to a high quality qHTS curve class in both luminescent channels is the desired outcome for this assay.
NIH Chemical Genomics Center [NCGC]
NIH Molecular Libraries Probe Centers Network [MLPCN]
Assay Submitter (PI): Richard Youle, National Institute of Neurological Disorders and Strokes (NINDS), NIH
[1] Narendra, D., et al., Parkin is recruited selectively to impaired mitochondria and promotes their autophagy. J Cell Biol, 2008. 183(5): p.
[2] Suen, D.F., et al., Parkin overexpression selects against a deleterious mtDNA mutation in heteroplasmic cybrid cells. Proc Natl Acad Sci U S A, 2010. […] 11835-40.
[3] Cheng K, Inglese J. A coincedence reporter-gene system for high-throughput screening. Nat Methods. 2012: 9(10);937
Five microliters (1,500 cells/well) of the Parkin coincidence reporter cells were seeded to 1536 well assay plates (Greiner Catalog # 789173-F) and incubated at 37 C, 5% CO2 for 24 hours. Compounds (23 nL) were pinned using the Kalypsys robotic system equipped with 1536 pin head adaptor in 7-point dose response. The assay plates were incubated for additional 24 hr at 37 C, 5% CO2 followed by a volume reduction in each well to 2 uL using an automated plate washer/aspirator. Following the volume reduction,2 uL of FLuc detection reagent and plates were incubated for 10 minutes at room temperature. The FLuc luminescence signal was obtained using the PerkinElmer ViewLux plate imager and then 2 uL of NanoLuc detection reagent was added to the plates. After another 10 minute incubation, NanoLuc signal was obtained using the PerkinElmer ViewLux plate imager as before. Data from each channel was normalized to DMSO (neutral control) and the positive control compounds (100%).

Row | Structure (SMILES) | activation
1 | CC(N)c1cccc(Cl)c1Cl (stereo not given) | -3.66%
2 | NC(=O)CI | 25.7%
3 | NC(CCCCCP(=O)(O)O)C(=O)O (stereo not given) | -1.83%
4 | c1ccc2c(N3CCNCC3)cccc2c1 | -7.26%
5 | CCCN(CCC)[C@@H]1CCc2cccc(O)c2C1 | -5.04%
6 | CN(N=O)c1cc(O)ccc1O | -8.7%
7 | CCCn1c(C)c(C(=O)c2ccc3ccccc3c2)c2ccccc21 | -6.73%
8 | CC(=O)c1c(O)c(C)c(O)c(Cc2c(O)c3c(c(C(=O)/C=C/c4ccccc4)c2O)OC(C)(C)C=C3)c1O | 6.88%
9 | N[C@@H](Cn1oc(=O)[nH]c1=O)C(=O)O | -4.95%
10 | C=CCN1CCC23c4c5ccc(O)c4O[C@H]2C(=O)CC[C@@]3(O)C1C5 (stereo not given in full) | 1.93%
11 | O=[N+]([O-])/C=C/c1ccc2c(c1)OCO2 | -25.5%
12 | O=C(O)c1cc[c]([Hg][Cl])cc1 | 5.14%
13 | C[N+]1(C)CCOC(O)(c2ccc(-c3ccc(C4(O)C[N+](C)(C)CCO4)cc3)cc2)C1 (stereo not given) | 3.39%
14 | COc1ccc(CNC(=O)/C=C/c2ccc3[nH]cc(CCN(C)C)c3c2)cc1 | -6.83%
15 | CN(N=O)c1ccc(O)c(O)c1 | 8.02%
16 | CN1CCc2cc(O)cc3c2[C@H]1Cc1ccc(O)c(O)c1-3 | 19.9%
17 | COc1ccc(OC)c(C(O)C(C)N)c1 (stereo not given) | 1.05%
18 | Cc1sc2ccccc2c1CC1=NCCN1 | -2.69%
19 | C[C@H](Cc1ccc2c(c1)OC(C(=O)O)(C(=O)O)O2)NC[C@H](O)c1cccc(Cl)c1 | -2.74%
20 | Nc1ccc(CCN2CCN(c3cccc(C(F)(F)F)c3)CC2)cc1 | -0.14%

Row | Structure (SMILES) | activation
21 | COc1ccc2[nH]cc(CCN)c2c1 | 9.75%
22 | C=CCN1C[C@@H](C)N([C@H](c2ccc(C(=O)N(CC)CC)cc2)c2cccc(OC)c2)C[C@@H]1C | -1.01%
23 | NC(=O)c1cc(N2CC2)c([N+](=O)[O-])cc1[N+](=O)[O-] | -1.35%
24 | CNc1ccc2oc(C[C@H]3O[C@@]4(CC[C@H]3C)O[C@H]([C@H](C)C(=O)c3ccc[nH]3)[C@H](C)C[C@H]4C)nc2c1C(=O)O | -24.4%
25 | C[C@H](N)Cc1cccc(C(F)(F)F)c1 | -1.7%
26 | N=C(N)c1ccc(CS(=O)(=O)F)cc1 | 6.33%
27 | O=[N+]([O-])c1cc(O)c(O)c([N+](=O)[O-])c1 | -1.07%
28 | CN1CCC(c2c[nH]c3ccc(O)cc23)CC1 | 2.13%
29 | O=C1CC[C@@]2(O)C3Cc4ccc(O)c5c4C2(CCN3CC2CC2)[C@H]1O5 (stereo not given in full) | -2.44%
30 | O=S1(=O)N(CCN2CC=C(c3c[nH]c4cc(F)ccc34)CC2)c2cccc3c2N1CCC3 | 12.9%
31 | C[Se]C[C@H](N)C(=O)O | -6.1%
32 | NC(N)=Nc1ccc2[nH]c3c(c2c1)C[C@@]1(O)[C@H]2Cc4ccc(O)c5c4[C@@]1(CCN2CC1CC1)[C@H]3O5 | -17%
33 | CN1CCc2cccc(Cl)c2CC1 | 2.3%
34 | C[C@@H]1O[C@@H](O[C@H]2C[C@@H](O)[C@]3(CO)[C@@H]4C(CC[C@]3(O)C2)[C@@]2(O)CC[C@H]([C@@H]3COC(=O)C3)[C@@]2(C)C[C@H]4O)[C@H](O)[C@H](O)[C@H]1O (stereo not given in full) | 21.2%
35 | N#C/C(=C/c1ccc(O)c(O)c1)C(N)=S | 23.4%
36 | CC(C)(C)c1o[nH]c(=O)c1CC(N)C(=O)O (stereo not given) | 2.47%
37 | CCN(CCCl)Cc1ccccc1Br | -7.3%
38 | CC1(C(=O)O)C2CCC(O2)C1(C)C(=O)O (stereo not given) | -27.8%
39 | NCCc1c[nH]c2ccc(C(N)=O)cc12 | -2.39%
40 | N#CCCN | -1.84%
